Among all 5,500 compounds or so, about 2,000 (36%) were called active. Another 18% or so got no clear call; they are omitted. Rule as the data show it: active = normalized growth mostly below about 0.91 (no sharp cut-off); inconclusive = no clear call, values can overlap the other calls; inactive = mostly above about 0.92. The list shows a part of the results.
Assay: chemical genetic growth profiling, strain panel (AID 1159580);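 also: tested at 20 µM; growth read once vehicle control cultures reached saturation at 30 °C; 1 = growth at the plate median or of vehicle wells; lower values mean less growth of the strain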
Conditions: growth OD
[1] = S. cerevisiae deletion strains, locus YAL013W, strain DEP1, hits give low values
[2] = S. cerevisiae deletion strains, locus YBR229C, strain ROT2, hits give low values
[3] = S. cerevisiae deletion strains, locus YDL101C, strain DUN1, hits give low values
[4] = S. cerevisiae deletion strains, locus YDR150W, strain NUM1, hits give low values
[5] = S. cerevisiae deletion strains, locus YEL061C, strain CIN8, hits give low values
[6] = S. cerevisiae deletion strains, locus YGR078C, strain PAC10, hits give low values
[7] = S. cerevisiae deletion strains, locus YHR030C, strain SLT2, hits give low values
[8] = S. cerevisiae deletion strains, locus YHR087W, strain rtc3, hits give low values
[9] = S. cerevisiae deletion strains, locus YJR043C, strain POL32, hits give low values
[10] = S. cerevisiae deletion strains, locus YJR075W, strain HOC1, hits give low values
[11] = S. cerevisiae deletion strains, locus YLR039C, strain RIC1, hits give low values
[12] = S. cerevisiae deletion strains, locus YLR058C, strain SHM2 (second series), hits give low values
[13] = S. cerevisiae deletion strains, locus YLR085C, strain ARP6, hits give low values
[14] = S. cerevisiae deletion strains, locus YLR262C, strain YPT6, hits give low values
[15] = S. cerevisiae deletion strains, locus YML094W, strain GIM5, hits give low values
[16] = S. cerevisiae deletion strains, locus YMR219W, strain ESC1, hits give low values
[17] = S. cerevisiae deletion strains, locus YMR263W, strain SAP30, hits give low values
[18] = S. cerevisiae deletion strains, locus YNL153C, strain GIM3, hits give low values
[19] = S. cerevisiae deletion strains, locus YNL298W, strain CLA4 (second series), hits give low values
[20] = S. cerevisiae deletion strains, locus YNL322C, strain KRE1, hits give low values
[21] = S. cerevisiae deletion strains, locus YNR030W, strain Alg12, hits give low values
[22] = S. cerevisiae deletion strains, locus YOL006C, strain TOP1, hits give low values
[23] = S. cerevisiae deletion strains, locus YPL055C, strain LGE1, hits give low values
[24] = S. cerevisiae deletion strains, locus YPL241C, strain CIN2, hits give low values
[25] = S. cerevisiae deletion strains, locus YPR135W, strain CTF4, hits give low values

Measured: normalized growth

Cc1ccc(NC(=S)C(C#N)C(=O)N2CCCC2)c(C)c1 (centres undefined)
inactive: [1] 1.01 | [2] 0.998 | [3] 1.01 | [4] 0.928 | [5] 1.02 | [6] 0.988 | S. cerevisiae deletion strains, locus YGR229C, strain SMI1, hits give low values 1 | [7] 1.06 | [8] 1.01 | [9] 1.01 | [10] 1.02 | S. cerevisiae deletion strains, locus YKL190W, strain CNB1, hits give low values 1.01 | [11] 1.02 | [12] 0.995 | [13] 1.06 | [14] 1 | [15] 1.03 | [16] 1 | [17] 0.922 | S. cerevisiae deletion strains, locus YMR307W, strain GAS1, hits give low values 1.03 | [18] 0.98 | [19] 1.03 | [20] 0.988 | [21] 1.02 | [22] 1.04 | [23] 0.948 | [24] 1.02 | [25] 1.04

Cc1cc(NC(=O)Nc2cccc(C(F)(F)F)c2)n(C)n1
inactive: [1] 1 | [2] 0.997 | S. cerevisiae deletion strains, locus YCL061C, strain MRC1, hits give low values 1.01 | [3] 0.983 | [4] 0.998 | [5] 1.01 | [6] 1.01 | [7] 1.08 | [8] 0.989 | [9] 0.998 | [10] 0.992 | [11] 1.02 | [12] 1.01 | [13] 0.986 | [14] 1.09 | [15] 0.987 | [16] 1 | [17] 1.01 | [18] 0.998 | [19] 0.991 | [20] 1.01 | [21] 1 | [22] 1 | [23] 0.989 | [24] 0.981 | [25] 1.08 | S. cerevisiae strains, strain wild type, hits give low values 0.986

N#CC(C(=O)Nc1cccc(C(F)(F)F)c1)C(=S)Nc1ccccc1Cl (centres undefined)
active: S. cerevisiae deletion strains, locus YDL214C, strain PRR2, hits give low values 0.296 | S. cerevisiae deletion strains, locus YDR477W, strain SNF1, hits give low values 0.105 | S. cerevisiae deletion strains, locus YER133W, strain GLC7, hits give low values 0.143 | S. cerevisiae deletion strains, locus YGR040W, strain KSS1, hits give low values 0.147 | S. cerevisiae deletion strains, locus YGR052W, strain FMP48, hits give low values 0.396 | S. cerevisiae deletion strains, locus YLR113W, strain HOG1, hits give low values 0.449 | S. cerevisiae deletion strains, locus YNL183C, strain NPR1, hits give low values 0.191 | S. cerevisiae deletion strains, locus YPL256C, strain CLN2, hits give low values 0.501 | S. cerevisiae deletion strains, locus YPR111W, strain DBF20, hits give low values 0.784
inactive: S. cerevisiae deletion strains, locus YAR019C, strain CDC15, hits give low values 0.992 | S. cerevisiae deletion strains, locus YDL017W, strain CDC7, hits give low values 0.985 | S. cerevisiae deletion strains, locus YDL028C, strain MPS1, hits give low values 1 | S. cerevisiae deletion strains, locus YDL108W, strain KIN28, hits give low values 0.99 | S. cerevisiae deletion strains, locus YDL132W, strain cdc53, hits give low values 0.976 | S. cerevisiae deletion strains, locus YDR052C, strain DBF4, hits give low values 1 | S. cerevisiae deletion strains, locus YDR054C, strain cdc34, hits give low values 0.98 | S. cerevisiae deletion strains, locus YER123W, strain YCK3, hits give low values 0.969 | S. cerevisiae deletion strains, locus YFL009W, strain cdc4, hits give low values 0.989 | S. cerevisiae deletion strains, locus YFL029C, strain CAK1, hits give low values 1 | S. cerevisiae deletion strains, locus YFR003C, strain YPI1, hits give low values 0.997 | S. cerevisiae deletion strains, locus YFR019W, strain FAB1, hits give low values 0.957 | S. cerevisiae deletion strains, locus YFR028C, strain CDC14, hits give low values 0.977 | S. cerevisiae deletion strains, locus YGR092W, strain DBF2, hits give low values 0.98 | [7] 0.957 | S. cerevisiae deletion strains, locus YHR079C, strain IRE1, hits give low values 0.978 | S. cerevisiae deletion strains, locus YHR205W, strain SCH9, hits give low values 0.975 | S. cerevisiae deletion strains, locus YIL147C, strain SLN1, hits give low values 0.996 | S. cerevisiae deletion strains, locus YJL095W, strain BCK1, hits give low values 0.914 | S. cerevisiae deletion strains, locus YJR016C, strain ILV3, hits give low values 0.978 | S. cerevisiae deletion strains, locus YJR066W, strain TOR1, hits give low values 0.78 | S. cerevisiae deletion strains, locus YKL048C, strain ELM1, hits give low values 0.986 | S. cerevisiae deletion strains, locus YKL101W, strain HSL1, hits give low values 0.994 | S. cerevisiae deletion strains, locus YKL193C, strain SDS22, hits give low values 0.998 | S. cerevisiae deletion strains, locus YLR133W, strain CKI1, hits give low values 0.984 | S. cerevisiae deletion strains, locus YLR403W, strain SFP1, hits give low values 0.979 | S. cerevisiae deletion strains, locus YML070W, strain DAK1, hits give low values 0.966 | S. cerevisiae deletion strains, locus YMR001C, strain CDC5, hits give low values 0.995 | S. cerevisiae deletion strains, locus YMR205C, strain PFK2 (second series), hits give low values 0.991 | S. cerevisiae deletion strains, locus YMR277W, strain FCP1, hits give low values 0.98 | S. cerevisiae deletion strains, locus YNL006W, strain LST8, hits give low values 0.991 | S. cerevisiae deletion strains, locus YNL020C, strain ARK1, hits give low values 0.981 | S. cerevisiae deletion strains, locus YNL207W, strain RIO2, hits give low values 0.996 | S. cerevisiae deletion strains, locus YNL307C, strain MCK1 (second series), hits give low values 0.983 | S. cerevisiae deletion strains, locus YOL078W, strain AVO1, hits give low values 0.992 | S. cerevisiae deletion strains, locus YOL136C, strain PFK27, hits give low values 0.959 | S. cerevisiae deletion strains, locus YOR061W, strain CKA2, hits give low values 0.97 | S. cerevisiae deletion strains, locus YOR231W, strain MKK1, hits give low values 1.01 | S. cerevisiae deletion strains, locus YOR329C, strain SCD5, hits give low values 0.997 | S. cerevisiae deletion strains, locus YPL153C, strain RAD53, hits give low values 0.963 | S. cerevisiae deletion strains, locus YPL204W, strain HRR25, hits give low values 0.963 | S. cerevisiae deletion strains, locus YPL209C, strain IPL1, hits give low values 1 | S. cerevisiae deletion strains, locus YPR025C, strain CCL1, hits give low values 0.993 | S. cerevisiae deletion strains, strain NNK1, hits give low values 1.02 | S. cerevisiae deletion strains, strain TSCII, hits give low values 0.996

Reference: PubChem BioAssay AID1159580 (chemical genetic matrix, 2015)
